TIM10 inh: inhibits growth of TIM10 yeast strain | S. cerevisiae TIM10 strain growth, BacTiter-Glo luminescence, 24 h | inhibition, % at 10 µM | hit rate 1.4% among 330,000;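 active = inhibition of 40% or more at the single tested concentration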;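 also: wild-type TIM10 isogenic control strain grown at permissive 25 °C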
NLRP3 yeast inh: blocks the NALP3 inflammasome reconstituted in yeast; Yeast reconstituted NLRP3/ASC/caspase-1, beta-gal luminescence, 24 h; inhibition, % at 10 µM; hit rate 0.39% among 330,000;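 active = inhibition of 50% or more; inactive = inhibition below 50%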;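 also: plate controls were induced DMSO wells for no effect and uninduced yeast grown without galactose for full effect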
tim10-1 inh: inhibits growth of tim10-1 mutant yeast; S. cerevisiae tim10-1 ts strain growth, BacTiter-Glo, 24 h; AID 463190; inhibition, % at 20 µM; hit rate 2.2% among 330,000;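 active = inhibition of at least 40%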;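 also: mutant grown at 25 °C; 0% = DMSO wells with yeast and 100% = wells holding no yeast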
NALP1 inh: inhibitors of NALP1 inflammasome in yeast; inhibition, % at 10 µM; AID 2071; S. cerevisiae NALP1/ASC/caspase-1 growth, X-gal OD620, 72 h; hit rate 0.61% among 280,000; in the data active = inhibition mostly above about 24%, no sharp cut-off; inactive = mostly below about 32%
tim23-1 inh: inhibits growth of tim23-1 mutant yeast. hit rate 1.3% among 330,000. inhibition, % at 20 µM. S. cerevisiae tim23-1 growth, BacTiter-Glo luminescence, 24 h;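 active = growth inhibition of the mutant yeast at or above 50%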;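 also: temperature-sensitive mutant grown at 25 °C; plate controls were DMSO-treated mutant yeast for no effect and medium wells lacking yeast for full effect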
PfHsp90 set2: reduces growth (ATP signal) of yeast expressing P. falciparum Hsp90; S. cerevisiae expressing PfHsp90, BacTiter-Glo ATP, 48 h; yeast lacking PDR1 and PDR3 efflux regulators; inhibition, % at 9.4 µM; hit rate 0.32% among 310,000; AID 504621;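 active = every replicate shows inhibition above about 80%, whatever the replicate mean, limit read from the data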;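 also: 0% = DMSO neutral controls and 100% = 20 µM radicicol positive controls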
NALP3 yeast conf: confirmation of NALP3 inhibitors in yeast; shares compounds with NLRP3 yeast inh; inhibition, % at 10 µM; hit rate 81% among 1,300; yeast expressing human NALP3, luminescence; in the data active = inhibition above about 48%
Casp1 ASC ctr: active in yeast caspase-1-ASC counter-screen for NALP3 inhibitors. hit rate 66% among 1,000. inhibition, % at 10 µM. shares compounds with NLRP3 yeast inh. yeast expressing Caspase-1-ASC, luminescence counter screen
NALP3 retest: retest-confirmed inhibitor of NALP3 in yeast | yeast expressing human NALP3, luminescence read-out | hit rate 53% among 1,000 | inhibition, % at 10 µM | shares compounds with NLRP3 yeast inh
Active calls of the source: *; . = not tested or not shown. Most compounds without a hit are left out; they make up all but 4.1% or so of the library. Rule as the data show it, unless noted: active = inhibition above about 50%; inactive = the rest.

SMILES	TIM10 inh	NLRP3 yeast inh	tim10-1 inh	NALP1 inh	tim23-1 inh	PfHsp90 set2	NALP3 yeast conf	Casp1 ASC ctr	NALP3 retest
Cc1ccc(NC(=O)Cc2ccsc2)cc1Cl	-4	54*	0	-56	15	-3	68*	43	38
CCCOc1ccc(-c2cn3ccccc3n2)cc1	8	72*	-18	5	40	3	56*	88*	76*
CNc1nc(SCc2ccc(C)cc2)nc2c1CCCC2	12	97*	28	99*	34	-27	99*	99*	99*
COc1ccc2nc(Sc3c([N+](=O)[O-])nc(C)n3Cc3ccccc3)[nH]c2c1	33	-5	33	-8	32	.	.	.	.
COc1ccc(/C=C(\NC(=O)c2ccccc2)C(=O)NCCN2CCOCC2)cc1	-4	18	17	7	13	-4	.	.	.
Cc1ccc(C)c(CSc2nnc(CCN)o2)c1	7	72*	16	3	8	.	80*	65*	72*
CCc1cccc(C)c1NC(=O)CSc1n[nH]c(N)n1	6	-1	-14	.	-6	-5	.	.	.
CN(C)CCN(C(=O)c1ccc(S(=O)(=O)N2CCCC2)cc1)c1nc2ccc(Br)cc2s1	15	12	16	18	16	-28	.	.	.
COc1ccc(CCn2c(C3CCCCC3)nc3c(c(=O)c4ccccc4n3C)c2=O)cc1OC	16	64*	-30	-4	25	9	84*	44	50
O=C(NC1=NCCS1)c1ccccc1OCc1ccccc1Cl	25	96*	9	20	45	-14	99*	98*	98*
Cc1cccn2c(=O)c(C(=O)NC3CC(C)CC(C)(C)C3)c(O)nc12 (stereo not drawn)	-22	22	-10	.	11	-35	.	.	.
O=C(CN1CCN(C(=O)CCC(=O)N2CCC(c3ccccc3)=N2)CC1)Nc1ccc(F)cc1	0	-2	3	.	-3	12	.	.	.
O=C(O)CNC(=S)N(Cc1ccccc1)Cc1cccs1	-9	2	2	12	11	-6	.	.	.
O=C(CSc1cccc2cccc(Cl)c12)NCc1cccs1	15	52*	27	37	14	4	65*	45	31
CCCCCC(=O)N1CCN(CCN=CC2=C(O)CC(c3ccc(OC)cc3)CC2=O)CC1 (stereo not drawn)	8	55*	0	23	12	-2	72*	46	48
O=C(O)CSCC(=O)Nc1ccc(Cl)cc1C(F)(F)F	-8	15	1	-7	8	-16	.	.	.
COc1cc(C2C(=O)c3ccccc3C2=O)ccc1O	16	66*	32	19	40	-23	68*	66*	46
CCCc1ccc(C(=O)NNc2cc(Cl)ccc2Cl)cc1	18	57*	3	6	29	-15	54*	56*	49
Brc1ccc(-c2csc(NC3=NCCCCC3)n2)cc1	17	58*	7	30	24	7	55*	50	41
CCN(CC(=O)Nc1ccc(NC(C)=O)cc1)C(=O)c1ccc(C(=O)c2ccccc2)cc1	-4	8	-8	.	-7	14	.	.	.
O=C(Nc1ccccc1)c1cc2ccccc2c(=O)s1	18	59*	-12	23	15	21	10	.	.
CCCCOc1ccc(C(=O)Oc2ccc(C)nc2)cc1	21	80*	30	28	32	-17	87*	92*	84*
Cc1ccc(N2CCN(S(=O)(=O)c3cccs3)CC2C)cc1 (stereo not drawn)	7	56*	17	35	46	21	57*	57*	50
Cc1cc(C)c(C#N)c(Cl)n1	-6	-2	-5	.	6	-11	.	.	.
COc1ccc(-c2nc3ccccc3s2)cc1NC(C)=O	16	51*	-2	21	13	11	44	25	33
Cc1cccc(NC(=O)COC(=O)C2COc3ccccc3O2)c1C (stereo not drawn)	-9	5	10	.	13	-23	.	.	.
CC1(c2ccccc2)NC(=O)N(CC(=O)N2CCN(S(=O)(=O)c3c(F)cccc3F)CC2)C1=O (stereo not drawn)	10	3	-4	.	-3	-6	.	.	.
Cc1cccc(N=c2c([N+](=O)[O-])nn(-c3ccc(Cl)cc3)n2O)c1	-139	16	-18	9	29	-4	.	.	.

Bioassay records from PubChem.
